KCNQ2 block: inhibitors of rat KCNQ2 potassium channel; O88943; B-score at 10 µM; CHO-K1 KCNQ2, FluxOR thallium flux, 20 min; stronger effect = lower value; actives 1.1% (n = 310,000);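 active = fluorescence ratio B-score at most minus 3 library SDs, with starting brightness B-score within 2 library SDs, cut at about -5.5 in these data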
KCNQ2 pot: KCNQ2 (rat) channel potentiation; actives 0.54% (n = 310,000); CHO-K1 KCNQ2, FluxOR thallium flux fluorescence; stronger effect = higher value; B-score at 10 µM; O88943; AID 2239;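 active = fluorescence ratio B-score at least 3 SD of library B-scores, with initial fluorescence B-score within 3 of them, cut at about 5.3 in these data; same plate scores as AID 2156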;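 note: B-score of peak minus minimum over baseline fluorescence ratio after K+ and Tl+ stimulus; positive B-score means potentiation of KCNQ2 with more thallium influx and brighter signal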
Kir21 conf inh: confirmation of mouse Kir2.1 potassium channel inhibitors | shares compounds with KCNQ2 pot | actives 41% (n = 2,300) | Kir2.1-expressing cells, FluxOR thallium flux fluorescence; stronger effect = lower value | AID 2032 | Tl flux remaining, % of negative control (stronger effect = lower value), % at 10 µM;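 active = Primary-screen hit whose thallium flux fell at least 3 control SD below untreated wells in both duplicates, with normal baseline fluorescence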;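 note: 0% = blank wells without stimulus and 100% = stimulated no-compound controls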
HEK293 Tl flux: parental HEK293 activity in Kir2.1 inhibitor counter-screen. shares compounds with KCNQ2 pot. actives 19% (n = 2,300). AID 2105. FluxOR signal as % of negative control (100 = no effect), % at 10 µM. parental HEK293 cells, FluxOR thallium flux fluorescence; 0% = unstimulated blank wells;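 active = dye signal at least 3 control SD above or below untreated wells in both duplicates, raw fluorescence within 3, either direction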;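 note: percent is based on the flux ratio of peak minus minimum fluorescence over baseline F0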
CHO-K1 Tl ctr: counter-screen for KCNQ2 potentiators: effect in parental CHO-K1 cells; shares compounds with KCNQ2 pot; FluxOR thallium flux fluorescence; zero = vehicle mean+3SD, 100% = vehicle-minus-blank window; activity increase over 3SD of controls, % at 10 µM; actives 43% (n = 1,200); AID 2282;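 active = signal rise of at least 3 SD above the untreated control mean, in both duplicate wells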;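 note: counter screen of KCNQ2 potentiator hits so any rise reflects channel-independent effects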
KCNQ1 pot spec: tests whether KCNQ2 potentiators also act on human KCNQ1; CHO KCNQ1 stable, FluxOR thallium flux fluorescence; beyond 3SD, as % of vehicle-control signal; activation over 3SD threshold, % at 10 µM; shares compounds with KCNQ2 pot; actives 28% (n = 1,200); AID 2283;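 active = fluorescence ratio rise of at least 3 SD of vehicle wells above their mean, in both replicate wells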;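 note: 0% = vehicle mean plus 3 SD and 100% = vehicle minus unstimulated blank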
KCNQ2 pot confirm: confirmation of rat KCNQ2 potassium channel potentiators; shares compounds with KCNQ2 pot; CHO-KCNQ2 cells, FluxOR thallium flux fluorescence; potentiation, less the hit threshold, % at 10 µM; actives 68% (n = 1,200); AID 2287;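 active = fluorescence ratio rising 3 SD or more over the vehicle control mean in both replicates, plus primary screen hit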;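 note: peak minus minimum thallium fluorescence divided by baseline after K/Tl stimulus; 0% = vehicle mean plus 3 SD and 100% = vehicle minus unstimulated blank difference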
Kir2-1 sel: tests whether KCNQ2 potentiators also affect mouse Kir2.1 | activity over 3SD threshold, % at 10 µM | AID 2345 | HEK293 Kir2.1, FluxOR thallium flux fluorescence | shares compounds with KCNQ2 pot | actives 2% (n = 1,200);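 active = fluorescence ratio rise of at least 3 SD above the vehicle-control mean, seen in both replicates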;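 note: 0% = vehicle mean plus 3 SD and 100% = vehicle minus no-stimulus blank window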
KCNQ2 W236L MoA: rat KCNQ2 W236L mutant potentiation by KCNQ2 potentiators | current increase over 3SD of negative controls (%), stronger effect = higher value, % at 25 µM | actives 10% (n = 940) | CHO KCNQ2-W236L, automated patch clamp current | shares compounds with KCNQ2 pot;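 active = current increase at least 3 SD of the untreated controls above them in both duplicate recordings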
Target sequence (O88943 whole entry W236L, looked up): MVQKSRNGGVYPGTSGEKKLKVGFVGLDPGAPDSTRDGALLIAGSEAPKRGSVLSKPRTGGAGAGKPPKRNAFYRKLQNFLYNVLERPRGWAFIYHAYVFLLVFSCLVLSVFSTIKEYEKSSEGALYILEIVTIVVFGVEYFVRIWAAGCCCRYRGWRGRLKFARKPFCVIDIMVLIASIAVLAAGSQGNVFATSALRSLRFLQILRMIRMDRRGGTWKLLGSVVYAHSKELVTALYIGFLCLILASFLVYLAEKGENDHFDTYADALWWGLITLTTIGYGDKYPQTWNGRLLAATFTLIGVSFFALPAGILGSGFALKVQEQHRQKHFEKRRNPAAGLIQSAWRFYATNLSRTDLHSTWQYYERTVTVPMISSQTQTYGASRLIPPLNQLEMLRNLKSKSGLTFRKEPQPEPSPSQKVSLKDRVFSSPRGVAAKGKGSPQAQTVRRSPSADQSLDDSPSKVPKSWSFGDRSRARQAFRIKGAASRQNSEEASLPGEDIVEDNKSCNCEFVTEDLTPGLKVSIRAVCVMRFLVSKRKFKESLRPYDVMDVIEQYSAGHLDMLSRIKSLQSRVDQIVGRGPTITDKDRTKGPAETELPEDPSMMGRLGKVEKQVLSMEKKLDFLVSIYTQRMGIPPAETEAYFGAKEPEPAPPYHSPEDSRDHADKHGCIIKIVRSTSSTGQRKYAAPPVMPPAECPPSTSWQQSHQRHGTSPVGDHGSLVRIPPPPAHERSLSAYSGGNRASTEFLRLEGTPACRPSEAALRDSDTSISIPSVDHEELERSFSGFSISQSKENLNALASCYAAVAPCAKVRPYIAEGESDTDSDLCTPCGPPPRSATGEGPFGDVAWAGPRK
* hit, by the source's call; i = inactive; / = not tested or not shown. Only some compounds are listed: those with a hit (about 1.6% of all), similar ones and a draw of the others.

SMILES	KCNQ2 block	KCNQ2 pot	Kir21 conf inh	HEK293 Tl flux	others
Cc1cc2ccc3ccccc3c2cc1CN(C)C	i	/	13.0%*	i
CCOC(=O)c1c(NC(C)=O)sc(/C(C)=N/Nc2ccc(C(=O)O)cc2)c1C	i	0.79	/	/
O=C(O)c1ccccc1NC(c1ccccc1)c1ccc(Cl)cc1 (configuration not stated)	i	5.92*	i	i	CHO-K1 Tl ctr=-11.2;KCNQ1 pot spec=16.3*;KCNQ2 pot confirm=-6.8;Kir2-1 sel=-42.5
CN(C)c1ccc(N/C=C/C(=O)C(C)(C)C)cc1	i	/	/	/
COc1ccc(S(=O)(=O)Nc2c(O)ccc3ccccc23)cc1OC	i	8.01*	i	i	CHO-K1 Tl ctr=28.6*;KCNQ1 pot spec=1.9*;KCNQ2 pot confirm=23.1*;Kir2-1 sel=-49.9;KCNQ2 W236L MoA=i
O=C(N/N=C/c1cc(Br)cc(Br)c1O)c1ccncc1	i	2.09	/	/
Cc1ccccc1-n1nc2c(c1NC(=O)C(C)(C)C)CS(=O)(=O)C2	i	/	/	/
CCC(=O)Nc1ccc(-c2nnc(SCC(=O)NCC3CCCO3)n2C)cc1 (configuration not stated)	i	0.28	/	/
O=C(CCSc1ccc(Cl)cc1)N1CCN(c2ncccn2)CC1	i	/	/	/
C/C=C/c1ccc(OCC(O)CNCC(c2ccc(OC)cc2)N(C)C)c(OC)c1 (configuration not stated)	i	/	/	/
O=C(N/N=C(\CC(=O)c1cccs1)C(F)(F)F)c1ccncc1	i	0.05	/	/
COc1ccccc1NC(=O)CN1CCN(c2ccccc2OC)CC1	i	1.5	/	/
O=C(O)CSCC(=O)N(c1ccccc1)c1ccccc1	i	0.57	/	/
COCCCNCCCCOc1ccc(OCc2ccccc2)cc1	i	0.41	/	/
COC(=O)c1ccc(-c2nc(O)c3cnccn23)cc1	i	0.86	/	/
C=CCN(c1ccccc1)S(=O)(=O)c1cccc(C(=O)Nc2cccc(C)n2)c1	i	/	/	/
COc1ccc2nc(NC(=O)Nc3cccc4ccccc34)sc2c1	i	/	/	/
CSc1nc2c(c(=O)[nH]1)C(c1ccc(Cl)cc1)CC(=O)N2 (configuration not stated)	i	/	i	i
CCN(Cc1ccccc1)C(=O)COC(=O)c1cc(Cl)nc(Cl)c1	i	/	/	/
Cc1nn(-c2ccc(Cl)cc2)c2sc(C(=O)c3c(N)n(C)c(=O)n(C)c3=O)cc12	i	0.12	i	i
O=C1ON=C(c2ccc(Cl)cc2)/C1=C/c1ccc(O)cc1	-7.36*	-7.36	58.0%*	i
c1ccc(CCNCCCOc2cccc3ccccc23)cc1	i	/	13.5%*	i
CN(Cc1ccc(F)cc1)C(=O)c1sccc1-c1ccccc1	i	/	64.5%*	i
Cc1c(Cl)cnc(NC(=O)COC(=O)c2cc3c(s2)CCC(C)C3)c1Cl (configuration not stated)	i	/	/	/
O=C(Nc1ccc(Cl)cc1F)C1CC1c1ccccc1 (configuration not stated)	i	7.21*	i	i	CHO-K1 Tl ctr=-12.3;KCNQ1 pot spec=28.2*;KCNQ2 pot confirm=18.7*;Kir2-1 sel=-31.4;KCNQ2 W236L MoA=i
CC(=O)Nc1cc2nc(C)n(Cc3ccccc3)c2nc1C	i	/	/	/

High-throughput results as filed in PubChem.
